# Measurements: PubChem BioAssay (Tox21)
# Calls of active or inactive are those of the source. Calls follow the shape of the dose curve; as a rule, active = well fitted curve in the direction sought with a large enough effect in the repeat runs; inconclusive = weak or mixed curves; inactive = flat fitted curve, though single readings scatter.
# Assay: qHTS assay to test for compound auto fluorescence at 535 nm (green) in HepG2 cell free culture (AID 720686)
# Conditions: Cell-free medium, green autofluorescence 485/535 nm; series mostly up to 91.3 µM; fluorescence, % of fluorescein control: at the top concentration
# Description: U.S. Tox21 Program National Center for Advancing Translational Sciences [NCATS] NIH Chemical Genomics Center [NCGC] U.S. Environmental Protection Agency [EPA] National Institutes of Environmental Health Sciences [NIEHS] National Toxicology Program [NTP] U.S. Food and Drug Administration [FDA] Tox21 Assay Overview: Compound auto fluorescence often interferes with screening of the compound library against various biological targets and signaling pathways. Some of these compounds may have fluorophoric properties. Such properties may interfere with the assay outputs resulting in false positives and/or negatives. To decrease such complications and ensure the compound activities are relevant in terms of biological response, the Tox21 10K compound library was screened for auto fluorescence. From the fluorophores used as reporter signals in our screening assays, the auto fluorescence equivalencies of compounds against three fluorophores have been evaluated: Triamterene, Fluorescein and Rose Bengal sodium for blue, green and red fluorescence, respectively. The fluorescence intensities were measured using Excitation/Emission wavelengths at 405/460nm, 485/535nm and 540/590nm for blue, green and red labels, respectively. This assay includes the green fluorescence data.
# Tox21 Assay Protocol Summary: 5 uL of culture medium (MEM containing 10% FBS) per well was dispensed into black wall/clear bottom 1536-well plates using a Multidrop Combi Dispenser (ThermoFisher Scientific, Waltham, MA). After 23 nL compound or DMSO vehicle was transferred into assay plate by a pintool work station (Kalypsys, San Diego, CA), fluorescence intensities in the assay plates were measured by an Envision (PerkinElmer, Shelton, CT) plate reader using three labels for measuring blue, green and red fluorescence at […] 460, 535 and 590nm respectively.
# % is scaled to controls: 0 for no effect and ±100 for the full control effect.
Structure (SMILES),"fluorescence, % of fluorescein control",outcome
O=c1oc2ccccc2c(O)c1Cc1c(O)c2ccccc2oc1=O,0.114% [at 18.6 µM] (inactive),–
Nc1ccccc1C(=O)OC/C=C/c1ccccc1,-0.021% (inactive),–
CCOc1cc(C(C)(C)C)ccc1C1COC(c2c(F)cccc2F)=N1 (stereo not given),0.109% (inactive),–
CN(C)S(=O)(=O)N(SC(F)(Cl)Cl)c1ccccc1,0.0234% (inactive),–
CC(=O)[O-].[Tl+],0.1% (inactive),–
c1ccc2cc3c(cc2c1)-c1cccc2cccc-3c12,0.0214% (inactive),–
CCCCCCCCCCCCCCCC[N+](C)(C)C,–,inactive
CC(C)OC(=O)C(O)(c1ccc(Cl)cc1)c1ccc(Cl)cc1,0.0528% (inactive),–
CCOC(=O)C1(c2ccccc2)CCN(CCC(C#N)(c2ccccc2)c2ccccc2)CC1,–,inactive
CCN(CC)c1c([N+](=O)[O-])cc(C(F)(F)F)c(N)c1[N+](=O)[O-],0.189% (inactive),–
Nc1ccc(Cc2ccc(N)c(Cl)c2)cc1Cl,-0.0695% (inactive),–
ClC1=C(Cl)C2(Cl)C3C(Cl)C=CC3C1(Cl)C2(Cl)Cl (stereo not given),–,inactive
ClCc1ccc(Cl)cc1Cl,-0.143% (inactive),–
C=CC(=O)OCCCCOC(=O)C=C,-0.0272% (inactive),–
CC(Cc1ccc(C(C)(C)C)cc1)CN1C[C@@H](C)O[C@@H](C)C1 (stereo not given in full),-0.113% (inactive),–
CS(=O)(=O)c1ccc(C(=O)C2C(=O)CCCC2=O)c([N+](=O)[O-])c1,0.176% [at 95.7 µM] (inactive),–
Clc1ccc(C(c2ccccc2Cl)C(Cl)(Cl)Cl)cc1 (stereo not given),–,inactive
COP(=O)(OC)SCn1c(=O)oc2cc(Cl)cnc21,-0.0649% (inactive),–
C1CCC2CCCCC2C1 (stereo not given),0.037% [at 95.7 µM] (inactive),–
ClC1=C(Cl)C2(Cl)C3C(Cl)C(Cl)CC3C1(Cl)C2(Cl)Cl (stereo not given),–,inactive

Structure (SMILES),"fluorescence, % of fluorescein control",outcome
O=[N+]([O-])c1ccc(Oc2ccc(C(F)(F)F)cc2[N+](=O)[O-])cc1,-0.202% (inactive),–
O=C(CCl)C(Cl)Cl,-0.044% (inactive),–
CCC[CH2][Sn]([CH2]CCC)([CH2]CCC)[O]C(=O)c1ccccc1,0.152% (inactive),–
Cc1cc(SCc2sc(-c3ccc(C(F)(F)F)c(F)c3)nc2C)ccc1OCC(=O)O,0.0326% (inactive),–
[Cd+2].[Cl-].[Cl-],–,inactive
CN(C)CCc1c[nH]c2cccc(O)c12,1.12% (inactive),–
O=C(O)COc1nc(Cl)c(Cl)cc1Cl,0.137% [at 95.7 µM] (inactive),–
S=C(SSC(=S)N1CCCCC1)N1CCCCC1,-0.0699% [at 46 µM] (inactive),–
Clc1ccc(CO/N=C(\Cn2ccnc2)c2ccc(Cl)cc2Cl)c(Cl)c1,0.153% [at 46 µM] (inactive),–
Cc1c(Cl)c(=O)oc2cc(OP(=O)(OCCCl)OCCCl)ccc12,0.0392% [at 46 µM] (inactive),–
CC(=O)Nc1ccc2c(c1)Cc1ccccc1-2,-0.0101% [at 95.7 µM] (inactive),–
O=C1NCN(c2ccccc2)C12CCN(CC1COc3ccccc3O1)CC2 (stereo not given),0.0116% [at 46 µM] (inactive),–
N#C/C=C/C#N,0.0355% [at 95.7 µM] (inactive),–
O=C(O)C1C2CCC(O2)C1C(=O)O (stereo not given),–,inactive
CC(C)Oc1cccc(NC(=O)c2ccccc2C(F)(F)F)c1,-0.145% (inactive),–
C[C@@H]1O[C@@H](O[C@@H]2C=C3CC[C@@H]4[C@H](CC[C@]5(C)[C@@H](c6ccc(=O)oc6)CC[C@]45O)[C@@]3(C)CC2)[C@H](O)[C@H](O)[C@H]1O,-0.0466% [at 18.6 µM] (inactive),–
NNC(=O)c1ccccc1,-0.0829% [at 95.7 µM] (inactive),–
S=C=Nc1cccc2ccccc12,0.12% (inactive),–
CCc1nn(C)c(C(=O)NCc2ccc(C(C)(C)C)cc2)c1Cl,0.0903% (inactive),–
N#CCCC(Br)(C#N)CBr (stereo not given),0.104% (inactive),–
